Measurements from PubChem BioAssay AID1220 (Sanford-Burnham Center for Chemical Genomics, 2008).
Screen size: about 190,000 compounds; about 1,300 (0.68%) were called active. No stated cut-off is given here; in the data, active means inhibition above about 50%; inactive means the rest. The sample as a whole holds a higher share of actives than the screen did.

Target: Mannose-6-phosphate isomerase (Homo sapiens) (UniProt P34949)
Experiment: human PMI inhibitors, high substrate, primary screen, biochemical, fluorescence intensity, high mannose 6-phosphate (AID 1220)
Details: recombinant PMI enzyme, coupled fluorescence intensity; at 20 µM; hits give high values

Mannose-6-phosphate isomerase (Homo sapiens), sequence (P34949 whole entry, looked up): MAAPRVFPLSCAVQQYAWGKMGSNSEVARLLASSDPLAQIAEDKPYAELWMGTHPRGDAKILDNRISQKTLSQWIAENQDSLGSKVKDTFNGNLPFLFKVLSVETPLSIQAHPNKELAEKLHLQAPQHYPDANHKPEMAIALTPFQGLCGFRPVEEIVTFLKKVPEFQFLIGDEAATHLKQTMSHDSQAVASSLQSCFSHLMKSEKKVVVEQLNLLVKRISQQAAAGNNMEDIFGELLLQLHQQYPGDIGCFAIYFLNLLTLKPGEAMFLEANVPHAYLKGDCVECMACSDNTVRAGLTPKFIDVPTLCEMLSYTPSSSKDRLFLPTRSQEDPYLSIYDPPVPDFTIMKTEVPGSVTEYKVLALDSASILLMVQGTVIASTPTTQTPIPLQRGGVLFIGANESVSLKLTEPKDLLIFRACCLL

inhibition, active:
Cc1ccc(Cl)cc1NC(=O)C[n+]1ccc(Cc2ccc([N+](=O)[O-])cc2)cc1 55.3%, Nc1cc2c(cc1O)CCCC2 54.3%, COc1ccc(C(NC(C)=O)c2cc(Cl)c3cccnc3c2O)cc1OC (stereo not given) 55.7%, O=C(NCc1ccccc1)C1=C[C@@H](c2ccc(C(F)(F)F)cc2)C[C@@H](OCc2ccc(CO)cc2)O1 50.2%, CC(C)C/C(O)=C/c1nc2cc(Cl)ccc2oc1=O 55.1%, COc1ccc(NC(=O)C(c2cc3c(cc2[N+](=O)[O-])OCO3)N(C)Cc2ccccc2)cc1 (stereo not given) 54.8%, O=C1c2ccccc2-c2onc3ccc(N4CCCC4)c1c23 62.6%, O=C(O)C1Sc2[nH]c(=O)sc2C2c3ccc(O)cc3OC(=O)C12 (stereo not given) 55.1%, COC1=C(OC)C(=O)C(CCCCCCCCCCO)=C(C)C1=O 78.2%, O=C1C2C3C=CC(C3)C2C(=O)N1/N=C/c1ccc(-c2ccccc2[N+](=O)[O-])o1 (stereo not given) 51.5%, O=C1S/C(=C\c2ccc(N3CCOCC3)o2)C(=O)N1c1ccccc1 53.8%, Oc1ccccc1/C=N/Nc1cc(N2CCCC2)nc(N2CCCC2)n1 52%, CCOc1cc(NC(=S)NCCCN2CCOCC2)c(OCC)cc1NC(=O)c1ccc(C)cc1 52.6%, CC(=O)Cc1cc(O)c2ccccc2c1OC(=O)c1ccccc1 68.6%, Cc1ccc(C2=NC(=O)/C(=C/c3cc(O)c(O)c(Br)c3)S2)cc1 53.2%, O=C(NCc1ccc(/C=c2\sc3n(c2=O)CCN=3)o1)C(=O)Nc1ccccc1 50.9%, CCC(=Nc1ccc(N)cc1)C1=C(O)C(C(=O)OC)C(C)(C)CC1=O (stereo not given) 53.8%

inhibition, inactive:
Cc1nn(-c2ccccc2)c2c1C1(C(=O)N(C(C)C)c3ccccc31)C(C#N)=C(N)O2 (stereo not given) 24.1%, CN1CC(=O)N(CC(=O)N2CCC(Cc3ccccc3)CC2)C1=O -3.5%, O=Cc1ccc(-n2cc(C=O)c3ccccc32)cc1 -5.3%, CC1=CC(=O)C=C(C)C1=NOC(=O)/C=C\c1ccccc1 22%, Cc1ccc(C)c(N=Cc2ccc(-c3ccc([N+](=O)[O-])cc3)o2)c1 10.6%, COc1ccc(C(=O)NCc2nnc(SCC(=O)Nc3cccc(F)c3)o2)cc1 -10.6%, CCOc1cc(N2CCOCC2)c(OCC)cc1NC(=O)CSc1nccc(C)n1 19.5%, CCOC(=O)N1CCC(NS(=O)(=O)c2ccc3c(c2)oc(=O)n3C)CC1 12.9%, O=C(CC1Nc2ccccc2NC1=O)NCCCN1CCCCCC1 (stereo not given) 0.7%, Cc1ccc(NC(=O)CN(C)S(=O)(=O)c2cccc3cccnc23)cc1 15.3%, C=CCNC(=S)Nc1ccccc1 9%, OCc1ccccc1N=c1ssnc1Cl 43.7%, CCOCCCN1CN(Cc2ccccc2)CNC1=S -6.2%, CCOc1ccc(OCCCCNCCN)cc1 -2.4%, CC(C)CC(C(=O)NC1CCCC1)N(Cc1ccc2c(c1)OCO2)C(=O)c1snc(C(N)=O)c1N (stereo not given) 3.1%, CCOC(=O)/C(C(=O)Nc1ccc(Br)cc1)=C1/NC(C)(C)Cc2ccccc21 3.4%, Cc1ccc(-n2c(C)c3c(C)nnc(C)c3c2C)cc1N 44.2%, N#C/C(=C\c1cc(Cl)ccc1O)C(=O)NC1CCCCC1 10.6%, O=C(Oc1ccc2ccc(=O)oc2c1)C1CCCCC1 -2.5%, CCOCCCn1c(=N)c(C(=O)NCc2ccc3c(c2)OCO3)cc2c(=O)n3ccccc3nc21 -7.7%, O=C(NC1CCCCC1)NC1CC2CCC(C1)N2C(=O)NCc1ccccc1 (stereo not given) -7.9%, O=C(c1ccc(Cl)cc1Cl)N1CCC(c2nc3c(nnn3Cc3ccco3)c(=O)[nH]2)CC1 14.6%, CCN(CC)S(=O)(=O)c1cccc(C(=O)N/N=C/c2ccc(OC)c(O)c2)c1 6.1%, CC(=O)c1cc2c(cc1NC(=O)CN1CCN(c3ccc(F)cc3)CC1)OCO2 5.5%, Cc1cc(N2CCN(C)CC2)nc2ccc(NC(=S)N3CCCCCC3)cc12 24.8%, CCN(CC)c1nc(-c2ccccn2)nc(-c2ccccc2)c1C#N -5.4%, O=C(Cn1cnc2sc(-c3ccccc3)cc2c1=O)NCc1ccccc1 -8.4%, COc1cc(C)c(NC(=S)Nc2cccc(Cl)c2)cc1OC 24.5%, CC(C)c1ccc(NC(=O)C(c2ccc3c(c2)OCO3)N2CCCCC2)cc1 (stereo not given) 10.5%, Oc1c(Cl)cc(Cl)cc1C=Nc1ccc2c(c1)OCCO2 25%, C=CCOC(=O)C1=C[C@@H](c2ccccc2)C[C@@H](OCc2ccc(CO)cc2)O1 -6.1%, COc1ccc(CNS(=O)(=O)NCc2ccc(OC)c(OC)c2)cc1 -3.8%, Cc1ccc(CNC(=O)CCc2nc3ccccc3c(=O)[nH]2)cc1 2.2%, O=C(CN1C2CCCC1CC(NC(=O)c1ccccc1)C2)Nc1nccs1 (stereo not given) -12.4%, CN(C)c1cccc(C(=O)NC2CCCCCC2)c1 5.6%, Cc1cc(N=Cc2cc(Cl)ccc2O)no1 14.2%, COCc1cc(/C=N\NC(=O)COc2ccc(Cl)cc2)ccc1OC -2%, O=C(CSCc1ccccc1)N/N=C/c1ccc(OCC(=O)N2CCCCC2)cc1 2%, CCOP(=O)(OCC)C(Nc1ccccn1)c1ccccc1 (stereo not given) -3.9%, COc1ccc(NC(=O)/C(=C\c2cc(OC)c(OC)cc2[N+](=O)[O-])NC(=O)c2ccccc2)cc1 15.2%, COc1cccc(CN2CCN(Cc3[nH]c4ccccc4c3C)CC2CCO)c1 (stereo not given) -0.2%, CCOc1cc(N2CCOCC2)c(OCC)cc1NC(=O)CCC1CCCC1 17.2%, O=C(Nc1ccccc1N1CCCCC1)c1ccc(-c2cccc(Cl)c2)o1 1.7%, CCN(CC)C(=O)c1cn(CC)c(=O)c2cc(OC)c(OC)cc12 -0.2%, Cc1c(C(N)=O)sc2ncn(CC(=O)NCCc3ccccc3)c(=O)c12 -8.4%, COc1ccc(CCNC2CC(=O)N(CCc3ccc(OC)c(OC)c3)C2=O)cc1OC (stereo not given) 1.6%, CCCc1ccc(-c2cc(N)n[nH]2)cc1 -0.8%, O=C1CC(c2ccccc2)CC(O)=C1C=NCc1ccccc1Cl (stereo not given) 4.3%, C=CCn1c(COc2ccc(Cl)cc2)nnc1SCC(=O)NCC(=O)OCC -3.6%, COCCCNC(=O)c1cc(C(=O)c2c(-c3c(Cl)cccc3Cl)noc2C)c[nH]1 -2.4%, CN(Cc1ccon1)C(=O)CC1C(=O)NCCN1CC(C)(C)C (stereo not given) 35.3%, CC(C)(C)c1nn(-c2ccccc2)c2[nH]c(=O)c(CNc3ccc4c(c3)OCCO4)cc12 5.7%, COc1cc(Br)c(S(=O)(=O)Nc2c(C)n(C)n(-c3ccccc3)c2=O)cc1OC -1.6%, COc1ccc(/C=N/S(=O)(=O)CCc2ccccc2)c(OC)c1 7.5%, CCCC(=O)Nc1nc(C)c(-c2csc(Nc3ccc(Cl)cc3)n2)s1 38.4%, CC1=CC(C)(C)Nc2ccc(OC(=O)C(C)N3C(=O)c4ccccc4C3=O)cc21 (stereo not given) 24.3%, CN(C1=C(NC(=O)c2ccc(Cl)cc2)C(=O)c2ccccc2C1=O)c1ccccc1 25.2%, O=C(COc1ccc(Cl)cc1)N1CCN(c2ccc([N+](=O)[O-])c(N3CCCCC3)c2)CC1 12.2%, CCOc1cc(C2C(C#N)=C(N)Oc3n[nH]c(-c4ccncc4)c32)cc([N+](=O)[O-])c1O (stereo not given) 24.5%, CC(=O)N(C)c1ccc(NC(=S)Nc2ccccc2)cc1 2.5%, NC(=O)Nn1c(CCC(=O)O)ccc1-c1ccc(Br)cc1 -6.3%, O=C1CCCC2=C1C(c1cccc(O)c1)c1c(ccc3ncccc13)N2 (stereo not given) 35.4%, C=CCc1cccc(/C=N/c2ncccc2O)c1O 34.3%, COc1ccc2c(c1)CCc1c(C(=O)NCc3ccc(F)cc3)noc1-2 9.9%, COc1ccc(/C=N/OCC(=O)Nc2ccc3c(c2)OCO3)c(OC)c1 10.9%, CCNc1nc(Oc2ccc(C(=O)OCC)cc2)nc(N2CCOCC2)n1 10%, COc1ccc(/C=N/NS(C)(=O)=O)c(OC)c1 8.2%, O=c1/c(=C/c2ccc(CNS(=O)(=O)c3ccccc3)o2)sc2n1CCN=2 13.7%, CC(=O)N(c1c(C)n(C)n(-c2ccccc2)c1=O)C1(C(=O)NC2CCCCC2)CCCCC1 1.3%, C=CCOc1c(Br)cc(CNc2ccc(NC(=O)C(C)C)cc2)cc1OCC 22.7%, COc1cc(NC(=S)NCCC(c2ccccc2)c2ccccc2)c(OC)cc1Cl 17.2%, CCC(Sc1ncccc1C(=O)O)C(=O)N1CCCC1 (stereo not given) -5.9%, CC(=O)N1CCc2cc(NC(=O)c3ccc(C)cc3)ccc21 3.7%, O=C(OCc1cccnc1)C1=Cc2ccccc2OC1 -1.4%, CCCC(=O)c1ccc(N2CCN(C(=O)c3ccc(Br)cc3)CC2)c(F)c1 -2.3%, Cc1cccc(COCC(CC(C)C)N2CCN(C(=O)c3ccc(C(F)(F)F)cc3)CCC2=O)c1 (stereo not given) -9%, OCC[C@@H]1C[C@@H](O)[C@H](O)[C@]2(CCCCO2)O1 0.7%, Cc1c(C(=O)Nc2cccc3cccnc23)oc2ccccc12 -0.2%, COc1cc(CN2CCN(Cc3ccc(C)cc3)C(CCO)C2)ccc1O (stereo not given) 14.3%, Cc1nc2nc(SCC(=O)N3CCOCC3)nn2c(C)c1Cc1c(F)cccc1Cl 18.6%, CC(=O)Nc1ccc(-c2nc(C)c(C(C)=O)n2O)cc1 22.6%, COc1ccc(NC(=O)Nc2ccc(C(=O)N3CCOCC3)cc2)c(OC)c1 0.2%, CC(C(=O)NC1CCCC1)N(Cc1ccco1)C(=O)c1snc(C(=O)NC2CCCC2)c1N (stereo not given) 4%
